FMDV inh: blocks foot and mouth disease virus | AID 1159524 | FMDV antiviral cell-based qHTS | Potency, µM (top dose mostly 57.9 µM), without a hit: top-dose activity change, negative = inhibition, usual class: inhibitors | actives 1.2% (n = 410,000); calls by dose curve; tested in HEK293T cells; further: read-out not given here; potency means the concentration at half of the fitted maximal effect; nearly all actives have a fitted effect of over 45% in size
VACV Venus inh: inhibitors of vaccinia virus (Venus reporter) | actives 0.46% (n = 330,000) | Potency, µM (titrated, usually from 36.5 µM), for inactives: at the highest dose activity change, negative = inhibition, most hits filed as inhibitors | Vaccinia virus Venus reporter expression, fluorescence; calls by dose curve; tested in A549 cells; further: potency means the concentration at half of the fitted maximal effect; nearly all actives have a fitted effect of over 30% in size
VACV mCherry inh: inhibitors of vaccinia virus infection (mCherry reporter signal) | Vaccinia virus mCherry reporter infection, fluorescence | Potency, µM (top dose mostly 36.5 µM), for inactives: top-dose activity change, negative = inhibition, hits mostly inhibitors | actives 0.63% (n = 310,000) | AID 720579; calls by dose curve; tested in A549 cells; further: potency means the concentration at half of the fitted maximal effect; nearly all actives have a fitted effect of over 35% in size
HCV inhibitor: blocks hepatitis C virus. Huh7.5.1 HCVcc-Cre infection, luciferase reporter, 44 h. Potency, µM (titrated, usually from 41.8 µM), inactives show at the highest dose activity change, negative = inhibition, most hits filed as inhibitors. actives 3.4% (n = 340,000); active means well fitted inhibition curve with a large enough effect; inconclusive means small, poorly fitted or top-dose-only effect, or another doubt; inactive means no such curve, though single readings can be large or run the other way; further: potency means the concentration at half of the fitted maximal effect
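Infectious HCVcc-Cre (~0.5 moi) was added to cells just after compound, with cells seeded 4 h earlier at 1,000 per well. Luciferase activity after 44 h culture reported infection; substrate was incubated 15 min at room temperature before reading.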
HCMV antiviral: human cytomegalovirus inhibition; HFF cells, HCMV-luciferase reporter, 72 h; hits give low values; activity change, negative = inhibition, % at 57.5 µM; actives 4.5% (n = 410,000); AID 1259415; in the data active means activity change below about -60%; inconclusive means no clear call, values can overlap the other calls; inactive means above about -39%
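Two compound doses tested in HFFs infected with HCMV-luciferase, MOI 1 PFU/cell, 72 h at 37C. Lysate luminescence read with OneGlo; data normalized against buffer-only and 10uM Salinomycin inhibitor controls.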
The depositor's hits bear a star; i = inactive; ? = inconclusive; . = no result shown; ! = not active in a repeat; [ ] = dose if it differs, or a comment. Only some compounds are listed: those with a hit (about 7.3% of all), similar ones and a draw of the others. On the % scale 0 is the no-effect control and ±100 the full control effect.

SMILES | FMDV inh | VACV Venus inh | VACV mCherry inh | HCV inhibitor | HCMV antiviral
C[N+]1(CC(=O)c2ccccc2)CCc2ccccc2C1 (configuration not stated) | . | -3% | -16% | . | .
O=[N+]([O-])c1ccc(N2CCCC2)cc1N1CCCC1 | 9% | . | . | 2.5µM* | -25
CCOC(=O)c1c(NC(=O)CSc2nnc(-c3c[nH]c4ccccc34)n2CCOC)sc2c1CCCC2 | -15% | ? | ? | 11µM* | ?
CSC1=NC(C)(C)C=C(/C=C/c2ccc(Cl)cc2Cl)N1 | ? | -6% | -26% | ? | -87*
C=C(C)COc1ccc(-c2[nH]ncc2-c2ccc(OC)c(OC)c2)c(O)c1 | ? | 10µM* | . | 2µM* | ?
N#Cc1c(-c2ccc3c(c2)OCO3)csc1N | 20% | -29% | ? | 8.9µM* | 5
O=C(Nc1ccc(OC(F)(F)F)cc1)NC1COc2ccccc2C1 (configuration not stated) | -5% | -11% | i | . | -12
O=[N+]([O-])c1ccc(-c2ccc(S(=O)(=O)N3CCOCC3)cc2)cc1 | -6% | . | . | 8% | 17
O=C1/C(=C/c2ccc(F)cc2)SC(=S)N1CC(=O)N1CCCCC1c1cccnc1 (configuration not stated) | -1% | . | . | ? | -83*
Cc1ccc(COc2ccsc2C(=O)O)cc1 | 1% | 8% | -3% | 6% | 15
Cc1cccc(NC(=O)c2ccc3c(=O)n4c(nc3c2)CCCCC4)n1 | -69% | -11% | -20% | 14µM* | 72
Cc1ccc(C(=O)c2cnc3cc4c(cc3c2S(=O)(=O)c2ccccc2)OCCO4)cc1 | 2% | ? | ? | -7% | -94*
CN(C)CCCNS(=O)(=O)c1ccc(-n2nnc3ccccc32)c([N+](=O)[O-])c1 | -1% | -7% | -24% | 18µM* | -23
CSc1cccc(NC(=O)c2ccc3c(c2)c(C)c(C)n3Cc2ccc(F)cc2)c1 | -10% | -8% | -4% | . | ?
Cn1c(-c2cccc(C(F)(F)F)c2)cc2cnc(Nc3ccc(F)cc3)cc21 | . | . | . | . | -6
N#Cc1c(N)nc2c(c1-c1ccc3c(c1)OCO3)CCc1ccccc1-2 | ? | ? | ? | 13µM* | 8
COc1ccc(CNC(=S)Nc2ccc(OC)cc2)cc1 | 39% | -11% | -10% | 0% | 20
COc1ccc(-c2coc3c(C(=O)Nc4cccc(C(C)=O)c4)cccc23)c(C)c1 | 0% | -16% | -3% | . | -24
COCCNC(=O)C1(C)CCCN(Cc2cn(C)c3ccccc23)C1 (configuration not stated) | -4% | 13% | 35% | . | -20
CS(=O)(=O)c1nc2c(cc1C#N)CCCC2 | -15% | -10% | -7% | -11% | -25
NC(=O)c1ccc(N2CCN(S(=O)(=O)c3cccs3)CC2)c([N+](=O)[O-])c1 | 20µM* | . | . | 2.2µM* | -84*
COc1ccc(NC(=O)CN2C(=O)COc3ccc(S(=O)(=O)Nc4ccccc4)cc32)cc1 | 27% | 0% | -7% | . | 10
CC(=O)NC(c1cccs1)c1cc(F)c2cccnc2c1O (configuration not stated) | -22% | . | . | . | -100*
O=C(CSc1ncnc2c1cnn2-c1ccccc1)NC1CCS(=O)(=O)C1 (configuration not stated) | -27% | -13% | -10% | ? | 10
Cc1cc(-c2ccccc2)nc(N/N=C/c2ccco2)n1 | 25% | . | . | -29% | 30
SMILES | FMDV inh | VACV Venus inh | VACV mCherry inh | HCV inhibitor | HCMV antiviral
FC(F)(F)c1ccc(N2CCN(c3cc(-c4ccccc4)nc4ncnn34)CC2)nc1 | . | -5% | i | 8.9µM* | -98*
CCc1ccccc1NC(=O)c1ccc(CN2CCC(Cc3ccccc3)CC2)cc1 | -15% | ? | . | 13µM* | 31
CCCCc1nn2c(=O)cc(COC(=O)c3cccs3)nc2s1 | 32% | -1% | -1% | . | 2
Cc1cccc(NC(=S)N=Nc2c(O)n(CN3CCOCC3)c3ccccc23)c1C | ? | . | . | -4% | -77*
O=C(O)c1cc2c(s1)-c1ccccc1OC2 | 7% | -30% | . | 17% | 21
COCCNc1cc(-c2ccccc2C)ncn1 | 2% | . | . | . | .
CC(COc1ccc(/C=C/c2ccccc2)cc1)[N+](C)(C)C (configuration not stated) | -6% | -18% | -24% | -22% | -96*
CC(=O)O[C@H]1CC[C@]2(C)C3CC[C@]4(C)[C@@H]([C@H](C)/C=C/[C@H](C)C(C)C)CC[C@H]4[C@@]34C=C[C@]2(C1)N(C(=O)c1ccccc1)O4 (some centres not stated) | . | . | . | . | 7
COc1cc(/C=C2\SC(=Nc3ccccc3)N(CCc3c[nH]c4ccccc34)C2=O)ccc1OC(C)C(=O)O (configuration not stated) | 0% | 2% | -15% | ? | -32
Cc1cc(=O)oc2c1ccc1oc(/C(=N/O)c3ccccc3)c(C)c12 | ? | . | . | 6.3µM* | 14
CC1CCc2sc(C(=O)N/N=C/c3ccc(O)cc3)cc2C1 (configuration not stated) | 9% | -18% | ? | ? | -64*
O=C(N/N=C(\c1ccccc1)c1ccccn1)c1ccccc1Cl | ? | ? | 2.5µM* | ? | -114*
Nc1ccc(Br)c2c1C(=O)c1ccccc1C2=O | 2% | 47% | 26% | 10µM* | .
NS(=O)(=O)c1ccc(N2N=C(c3ccccc3)CC2c2ccccc2Cl)cc1 (configuration not stated) | -25% | ? | ? | 32µM* | ?
CCOc1cc(CNCCO)cc(Br)c1OCc1ccc(Cl)cc1 | ? | ? | ? | 13µM* | -99*
CC(C)NC(=O)N(C)C[C@H]1OCc2cn(nn2)CCCC(=O)N([C@H](C)CO)C[C@@H]1C | . | . | . | . | -3
O=C(CNc1cccc([N+](=O)[O-])c1)N/N=C/c1ccc([N+](=O)[O-])o1 | 11% | ? | ? | ? | -66*
Cc1nc(S(=O)(=O)c2ccc(Cl)cc2)c(NCc2ccccc2)o1 | -21% | -2% | -10% | ? | 22
COc1ccc(C(=O)CN2CCN(c3cc(C)nc4ccccc34)CC2)cc1 | ? | . | . | 10µM* | -61*
C=CCn1c(O)c(N=NC(=S)Nc2ccccc2C)c2cc(S(=O)(=O)N3CCOCC3)ccc21 | -26% | -10% | -19% | ? | -74*
COc1ccc2nc(NC(=O)c3nc(SCc4cccc(C)c4)ncc3Cl)sc2c1 | -8% | ? | ? | . | 8
O=C(NCC1Cc2cc(-c3cnc4ccccc4c3)cc(F)c2O1)c1cnsn1 (configuration not stated) | 0% | ? | ? | . | .
COc1ccc(C(=O)C(CN2CCOCC2)c2ccccc2)cc1F (configuration not stated) | ? | 13µM* | 10µM* | ? | -105*
COc1ccccc1CNC(=O)c1ccc(N2Cc3cccc(OC)c3Oc3ncccc32)s1 | -26% | -7% | 1% | . | 6
CN1CCN(c2ccc3sc(-n4ccc5ccccc54)nc3c2)CC1 | ? | -16% | -14% | . | -104*

Screening results (PubChem BioAssay)
